# Screening data: PubChem, several laboratories
# Rows were chosen to be rich in hits. Some 1.5% of all compounds tested hit in one or more screens of this group.
# MRP reversal = MRP-mediated drug resistance reversal; AID 602; actives 0.04% (n = 85,000); H69AR cells + 2 uM doxorubicin, CellTiter-Glo, 72 h; differential viability (reversal), % at 10 µM;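 active = viability drop by adding the cancer drug above about 55%, with treated viability meeting a 40% cutoff, limit read from the data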;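 also: viability without doxorubicin minus viability with 2 µM doxorubicin for each compound; larger differential means the compound sensitizes cells more to doxorubicin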
# VCAM1 TNFa inh = reduces TNF alpha induced VCAM1 expression in HUVEC. HUVEC TNFa-induced VCAM-1 immunofluorescence, high-content imaging. inhibition, % at 2 µM. actives 0.48% (n = 95,000). AID 802;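 active = inhibition above the batch mean plus 3 SD, with images confirmed as a hit by eye, cut at about 37% in these data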;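 also: 0% = TNF-stimulated DMSO wells and 100% = unstimulated control wells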
# E-sel TNF inh = TNF alpha driven E-selectin expression inhibition. HUVEC TNFa-induced E-selectin immunofluorescence, high content. inhibition, % at 2 µM. actives 0.71% (n = 120,000);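 active = inhibition above the batch mean plus 3 SD, and confirmed as a hit on visual image review, cut at about 43% in these data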;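 also: 0% = TNF-stimulated DMSO wells and 100% = unstimulated control wells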
# MRP1 act = activates MRP-1; H69AR cells + doxorubicin, viability rescue, CellTiter-Glo; viability increase, % at 10 µM; actives 0.61% (n = 140,000); AID 799;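 active = viability gain under doxorubicin at or above a set limit, the compound median plus 3 SD, cut at about 4.7% in these data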;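 also: MRP-1 overexpressing cells given doxorubicin 25 µM after compound pretreatment; 18-22 h compound pretreatment then 72 h with doxorubicin before readout; 0% = doxorubicin-only wells and 100% = vehicle-treated cells without doxorubicin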
# cytoskel mod = modifiers of cytoskeleton assembly; HUVEC TNFa F-actin phalloidin imaging, high content; inhibition, % at 2 µM; actives 0.18% (n = 91,000); AID 836;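 active = inhibition above the batch mean plus 3 SD and confirmed as a hit by visual image inspection, cut at about 30% in these data, passing the limit was not always enough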
# An asterisk follows results filed as active; · = no result given.
SMILES,MRP reversal,VCAM1 TNFa inh,E-sel TNF inh,MRP1 act,cytoskel mod
COc1ccc(N2CCN(S(=O)(=O)c3ccc4c(c3)OCCO4)CC2)cc1,·,·,-8.8,·,·
CCCCN(C(=O)Cc1cccs1)c1nnc(-c2cccnc2)s1,22.0,-6.2,-26.4,5.8*,-35.0
CC(=O)C1=C(C)NC(SCc2ccc(C#N)cc2)=C(C#N)C1c1ccco1 (stereo not given),·,·,35.7,-2.9,·
O=C(Nc1ccc2nc(-c3ccco3)c(-c3ccco3)nc2c1)N1CCN(c2ccccn2)CC1,·,·,7.2,-2.1,·
FC(F)(F)c1cc(-c2ccc3c(c2)OCO3)nc(NCc2ccco2)n1,8.0,77.6*,18.8,-1.1,-6.9
COc1ccc(NS(=O)(=O)c2ccc3oc(SC4CCOC4=O)nc3c2)cc1 (stereo not given),10.8,-7.9,18.7,7.4*,·
Cc1ccc(NC2=C/C(=N/S(=O)(=O)c3cccs3)c3ccccc3C2=O)cc1C,·,·,-4.4,-1.5,·
O=S(=O)(C/C(=C/CO)S(=O)(=O)c1ccccc1)c1ccccc1,·,85.8*,100.0*,-1.1,-1.5
N#C/C(=C1\C(=O)Nc2c(Cl)cc(Cl)cc21)c1nnc2n1CCCCC2,-14.4,9.8,4.7,-2.9,-12.4
N=C(N)SCc1ccccc1Cl,·,·,17.2,8.6*,·
CC1(C)C(=O)Nc2ccccc2N1C(=O)COC(=O)c1ccc(Cl)c(S(=O)(=O)NCc2ccccc2)c1,7.3,19.2,11.7,0.0,-7.3
Cn1c(SCc2ccc(Br)cc2)nnc1-c1ccncc1,11.2,-0.6,72.7*,2.2,1.3
O=C(O)COc1ccc(/C=N/NC(=O)COc2nsnc2N2CCOCC2)cc1,·,·,15.2,·,·
Cc1ccc(C(=O)NCCCn2ccnc2)cn1,-8.0,-5.3,14.5,-1.8,30.2*
CC(=O)Nc1ccc(SC(C)C(=O)NC(N)=O)cc1 (stereo not given),·,-12.5,28.6,0.3,13.2
CC(=O)c1c(C)[nH]c(C(=O)Nc2nc(-c3ccc(Cl)cc3)cs2)c1C,·,·,·,4.8*,·
CCOc1cc(N2CCOCC2)c(OCC)cc1NS(=O)(=O)c1ccc(Cl)s1,-46.1,3.3,88.9*,-4.2,-34.0
COc1ccc(C(=O)C(CN2CCOCC2)c2ccccc2)cc1F (stereo not given),0.6,·,62.4*,-3.1,15.5
CCC(=O)Nc1cccc(NC(=O)c2cc3ccccc3o2)c1,-2.8,86.1*,·,-1.3,-56.3
COc1ccc(CCc2nnc(CCC(=O)N(C)Cc3ccncc3C)o2)cc1,·,·,-2.4,·,·
CCc1ccc(/C(C)=N/Nc2cc(Cl)nc(C)n2)cc1,·,-6.5,14.7,7.9*,-3.3
CCC(C(=O)NC(C)(C)C)N(C(=O)Cn1nnc(-c2ccccc2F)n1)c1cccc2c1CCCC2 (stereo not given),·,11.4,-42.4,-1.5,21.7
COc1ccc(NC(=O)/C(Cl)=C(/Cl)S(=O)Cc2ccccc2Cl)cn1 (stereo not given),·,·,100.0*,·,·
Oc1ccc(-c2nc(-c3ccc(O)c(O)c3)cs2)cc1,-26.6,·,-28.2,9.1*,·
CC(C)CC(c1nnnn1Cc1ccc2c(c1)OCO2)N1CCC(C(N)=O)CC1 (stereo not given),·,·,9.7,·,·
SMILES,MRP reversal,VCAM1 TNFa inh,E-sel TNF inh,MRP1 act,cytoskel mod
CC(C)c1ccc(NC(=O)N(CCc2nc3ccccc3[nH]2)C2CCCC2)cc1,-5.1,-9.5,-6.9,-5.5,28.0
COCCNC(=O)c1ccccc1NC(=O)c1cccc([N+](=O)[O-])c1C,·,·,60.4*,·,·
CCN1C/C(=C\c2cccc([N+](=O)[O-])c2)C(=O)/C(=C/c2cccc([N+](=O)[O-])c2)C1,·,·,100.0*,-5.4,·
CC(NC(=O)c1ccc(Br)cc1)c1ccc2c(c1)CCCC2 (stereo not given),·,·,·,5.6*,·
CCN(CC)c1ccc2c(c1)OC(N)=C(C#N)C2c1cccnc1 (stereo not given),·,39.1*,·,-1.6,-50.7
O=C(Nc1nnc(-c2ccco2)s1)C1CC1,3.5,2.9,95.5*,0.1,12.0
Cn1c(N)c(C(=O)COC(=O)CN2C(=O)c3ccccc3C2=O)c(=O)n(C)c1=O,·,·,68.2*,0.5,·
CC1=C(C#N)C(Nc2cccc(C)n2)(C(F)(F)F)C(=O)N1 (stereo not given),6.0,90.9*,·,-2.7,-28.9
O=S(=O)(NC1CCCCC1)c1ccc(Cl)nc1,·,·,·,-1.8,·
CC1=C(C(=O)Nc2ccccc2)C(c2ccc(C)o2)N2C(=O)CSC2=N1 (stereo not given),-3.5,14.2,-10.0,11.2*,16.2
C=CCn1c(Cc2c[nH]c3ccccc23)nnc1SCC(=O)NCc1ccccc1,-17.7,0.5,-7.5,-1.2,5.0
CN(CC(=O)NCCC1=CCCCC1)S(=O)(=O)c1ccc2c(c1)c(=O)n(C)c(=O)n2C,-3.7,5.0,·,-2.2,0.8
CCOC(=O)Cc1nnc(NC(=O)CSc2ccc(Cl)cc2)s1,-3.6,26.3,67.1*,-1.1,11.5
CN(C)S(=O)(=O)c1cc(NC(=O)CSc2nn(-c3ccc(Cl)cc3)c(=S)s2)ccc1Cl,·,·,71.7*,-2.5,·
O=Cc1ccc(OCc2nnsc2Cl)cc1,·,·,-9.7,·,·
Cc1cccc(Nc2nnc(SCC(=O)Nc3cccnc3Cl)s2)c1,·,·,3.3,8.1*,·
O=C(Nc1nnc(C2CC2)s1)C1COc2ccccc2O1 (stereo not given),·,·,-13.4,·,·
CCN(CC)c1ccc(C2C(C(=O)OCCOC(C)C)=C(C)NC3=C2C(=O)CCC3)cc1 (stereo not given),12.2,10.9,·,-1.9,·
O=C(c1ccc([N+](=O)[O-])cc1)N(Cc1ccc(Br)cc1)N1C(=O)CCCC1=O,15.5,29.5,97.6*,-1.0,·
COc1ccccc1-n1c(=O)[nH]c2c(C(N)=O)nc(C3CCCCC3)nc21,-13.4,1.1,68.5*,-3.2,6.9
Cc1c(NC(=O)c2n[nH]c(=O)c3ccccc23)c(=O)n(-c2ccccc2)n1C,-4.7,1.8,-3.5,-2.3,6.7
Cn1c(=O)c2c(O)c(Cc3ccccc3)c(=O)[nH]c2n(C)c1=O,·,·,·,1.4,·
CCOC(=O)c1c(C)c(C(=O)Nc2ccc3c(c2)OCCO3)c(C)n1C,-25.9,·,95.6*,-3.4,·
CCC1=Nc2cc(C(=O)NCc3ccco3)ccc2Sc2ccc(C)cc21,·,·,·,-3.4,·
O=C(CN1CCN(Cc2ccccc2)CC1)c1c[nH]c2ccccc12,1.4,25.3,4.1,-2.2,1.2
SMILES,MRP reversal,VCAM1 TNFa inh,E-sel TNF inh,MRP1 act,cytoskel mod
COc1ccccc1CNC(=O)COC(=O)c1ccc(Cl)c(N)c1,·,·,-19.5,·,·
COc1ccc(NC(=O)/C(Cl)=C(/Cl)S(=O)(=O)Cc2ccc(C)cc2)cn1,-0.9,50.7*,72.0*,-2.5,-23.7
O=C1CC(c2nc3ccccc3[nH]2)CN1c1cccc(C(F)(F)F)c1 (stereo not given),6.2,·,1.9,7.7*,·
Cc1nc(S(=O)(=O)N(C)Cc2ccccc2)c(C#N)c(C)c1Cl,7.7,78.2*,-7.1,-2.3,-47.9
CCOc1ccc(C(=O)C(c2ccccc2)N2CCOCC2)cc1 (stereo not given),13.6,75.9*,·,-0.1,-19.3
O=C(COc1cccc(NC(=O)c2cccc([N+](=O)[O-])c2)c1)c1ccc(F)cc1,·,·,·,-2.2,·
